High-throughput results from PubChem.
This is a sample that favours compounds with a hit; in the whole collection about 2.3% have one here.
GLP-1R agonist – activates the human GLP-1 receptor; P43220; HEK293 GLP-1R CRE-luciferase, luminescence, 4-6 h; cells express a hypersensitive GLP-1R form; Potency, µM (doses to about 45.6 µM), for the others: top-dose activation, hits mostly activators; actives 0.007% (n = 380,000); AID 624172; also: % of control where 0% means no effect
Target sequence (P43220 whole entry, looked up): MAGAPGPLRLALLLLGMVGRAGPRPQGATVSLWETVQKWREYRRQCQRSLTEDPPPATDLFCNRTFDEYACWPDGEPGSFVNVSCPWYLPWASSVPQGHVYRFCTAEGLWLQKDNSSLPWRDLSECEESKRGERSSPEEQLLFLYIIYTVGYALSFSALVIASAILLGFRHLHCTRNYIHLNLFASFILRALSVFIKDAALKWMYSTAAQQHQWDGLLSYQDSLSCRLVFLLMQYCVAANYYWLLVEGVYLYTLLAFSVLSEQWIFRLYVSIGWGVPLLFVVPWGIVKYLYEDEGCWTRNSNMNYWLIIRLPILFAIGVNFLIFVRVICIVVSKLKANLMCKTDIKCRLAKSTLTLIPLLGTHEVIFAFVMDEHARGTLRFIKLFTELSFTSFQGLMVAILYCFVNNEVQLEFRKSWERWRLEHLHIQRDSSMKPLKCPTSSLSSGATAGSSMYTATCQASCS
12-LOX inh – blocks human arachidonate 12S-lipoxygenase; P18054; purified 12hLO, xylenol orange hydroperoxide absorbance; Potency, µM (series often up to 108 µM), for the others: at the highest dose activity change, negative = inhibition, most hits filed as inhibitors; actives 1.1% (n = 580,000); also: % is scaled to controls: 0 for no effect and ±100 for the full control effect
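Purified human 12hLO (150 nM final) in 25 mM Hepes, 0.01% Triton X-100, pH 7.0 was preincubated 15 min at room temperature with compound. Then 40 uM arachidonic acid was added, 30 min. Hydroperoxide was read by Fe-XO absorbance ratio 573/405 nm.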
GRP78 ERSR act – inducers of ER stress response in human glioma cells; U87-MG GRP78 promoter luciferase reporter, 16 h; actives 0.02% (n = 420,000); Potency, µM, for inactives: at the highest dose activation, hits mostly activators; also: series mostly up to about 76 µM; % of control where 0% means no effect; nearly all actives have a fitted effect of over 35% in size
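Stably transfected U87-MG human glioma cells carrying a GRP78-based luminescent sensor were seeded at 1000 cells/well, pin-dosed with compounds and incubated 16 h. Luciferase reagent was then added, and end-point luminescence was read after 10 min at room temperature.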
PTHR1 agonist – agonists of human PTHR1 parathyroid hormone receptor. Q03431. HEK293 GP2 PTHR1 cells, GloSensor cAMP luminescence, 1 h. Potency, µM (doses to about 115 µM), inactives show at the top dose activation, actives largely listed as activators. actives 0.075% (n = 410,000). AID 743266; also: nearly all actives have a fitted effect of over 55% in size
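HEK-293-derived GP2 cells expressing PTHR1 and a GloSensor cAMP reporter, 3,000/well, plated overnight, given luciferin plus IBMX (each 0.5 mM as added) for 1 h at 37 °C, then compound for 1 h at 37 °C. Luminescence was read after 15 min at room temperature.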
GLS inh – inhibitors of human glutaminase (GLS). GLS enzymatic activity, qHTS titration. Potency, µM (highest dose often 45.5 µM), without a hit: at the highest dose activity change, negative = inhibition, usual class: inhibitors. actives 0.21% (n = 410,000). AID 624170; also: % is scaled to controls: 0 for no effect and ±100 for the full control effect
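Two-point fluorescence kinetic (t0, 30 min RT) for hKGA; glutamate detected via glutamate oxidase–HRP–Amplex Red. Substrate: 1 mM L-glutamine solution; buffer 45 mM KH2PO4, pH 8.2.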
GLP-1R inv ag – acts as inverse agonist at human GLP-1 receptor | P43220 | HEK293 GLP-1R CRE-luciferase, luminescence, 24 h; GLP-1R form is constitutively active | Potency, µM (doses to about 38.3 µM), for inactives: at the highest dose activity change, negative = inhibition, actives largely listed as inhibitors | actives 1.6% (n = 410,000) | AID 624417; also: % is scaled to controls: 0 for no effect and ±100 for the full control effect; nearly all actives have a fitted effect of over 55% in size
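Cells are plated, allowed 12 hours at 37 deg C, then treated with compounds for 24 hr before luciferase detection reagent is added and luminescence is read after 12 min at room temperature. The HEK293 line carries constitutively active GLP-1R with a cAMP-responsive reporter.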
* marks the source's active call; other numbers are inactive results; i = inactive; u = inconclusive; x = not tested or not shown; [ ] = dose if it differs, or a comment. Calls follow the shape of the dose curve; as a rule, active = well fitted curve in the direction sought with a large enough effect; inconclusive = small, poorly fitted or top-dose-only effect, or another doubt; inactive = no such curve, though single readings can be large; an effect the other way counts as inactive or inconclusive. Potency is read from the fitted curve at half-maximal effect.

SMILES	GLP-1R agonist	12-LOX inh	GRP78 ERSR act	PTHR1 agonist	GLS inh	GLP-1R inv ag
CN(C1CCS(=O)(=O)C1)S(=O)(=O)c1ccccc1 (configuration not stated)	11%	-24%	-2%	i	16µM*	13%
CCCC(C(=O)NCc1ccco1)N(C(=O)CNS(=O)(=O)c1ccc(Cl)cc1)C1CCCC1 (configuration not stated)	-20%	u	0%	i	-8%	10µM*
Cc1ccc(/C=C2\SC(=S)N(C(Cc3ccccc3)C(=O)O)C2=O)cc1 (configuration not stated)	-3%	35µM*	-4%	i	17%	u
C=C(C)CNC(=S)NNC(=O)CCn1c2ccc(Cl)cc2c2cc(Cl)ccc21	-4%	32µM*	-1%	-63%	8%	u
O=C(NCC(c1ccco1)N1CCCCC1)c1ccc(S(=O)(=O)Nc2ccccc2Cl)cc1 (configuration not stated)	6%	-39%	-4%	-16%	17%	u
N#CC1=C(N)OC2=C(C(=O)CC(c3ccco3)C2)C1c1ccc(OCc2c(F)cccc2Cl)cc1 (configuration not stated)	-14%	9%	2%	-47%[57.5 µM]	-9%	10µM*
Cc1cccc(C(=O)N[C@H](C(=O)Nc2cc(S(=O)(=O)N3CCCCC3)ccc2C)C(C)C)c1	-4%	-13%	-4%	i	10%	10µM*
O=C(NC1CCN(c2cc(-c3ccc(Cl)cc3)[nH]n2)C1)c1ccc(Br)o1 (configuration not stated)	x	14%	x	x	x	x
CC(=O)c1ccc(NC(=O)CCc2ncc(-c3ccccc3Cl)o2)cc1	x	9%	x	x	x	x
Cc1c(O)cc2c(c1O)C(=O)CC(c1ccccc1)O2 (configuration not stated)	-7%	u	28µM*	-19%	1%	-75%
Cc1ccc(N2C(=O)N3[C@H](c4ccc(F)cc4)[C@@H]4C(=O)N(C5CCCCC5)C(=O)[C@@H]4[C@]3(C)C2=O)cc1	-3%	x	-4%	-7%	-5%	10µM*
FC(F)(F)c1ccc(CN2C[C@@H]3C(c4ccccc4)C4(c5cccnc5)CC3(C4)[C@H]2c2ccccc2)cc1 (some centres not stated)	-1%	-7%	-4%	-27%	-2%	11µM*
COc1ccc(N2CSC3=C(C#N)C(c4ccc(OC)c(OC)c4)CC(=O)N3C2)c(OC)c1 (configuration not stated)	2%	u	-1%	i	-8%	13%
Clc1ccc2c(NN=C3CCCC3)ccnc2c1	x	7.9µM*	x	x	x	x
CC(C)CC(=O)N1CCN(C(=O)c2c[nH]c3ccccc23)CC1	x	5%	x	x	x	x
COc1cccc(C(=O)C2CCCN(Cc3cn[nH]c3C3CCCCC3)C2)c1 (configuration not stated)	14%	-5%	-7%	-5%	2%	10µM*
Cc1ccc(C)c(C(=O)c2sc(Nc3ccccc3)nc2N)c1	x	-9%	x	x	x	x
CC(C)CC1NC(=O)N(CC(=O)Nc2ccc(OCc3ccccc3)cc2)C1=O (configuration not stated)	4%	-18%	5%	-8%	5%	11µM*
O=Cc1cccc(OC(=O)/C=C/c2ccco2)c1	-6%	u	-8%	-25%	10µM*	54%
COc1ccc(NS(=O)(=O)c2ccc(N3CCCC3)c(N)c2)cc1	16%	-5%	0%	-32%	-15%	u
COc1ccc(F)cc1-c1ccc(C(=O)O)cc1	x	9%[12.5 µM]	x	x	x	x
Cc1ccc(Nc2nc(-c3c(C)nc4sccn34)cs2)cc1	x	7.1µM*	x	x	x	x
Cc1ccc(CNC(=S)NC2CCC(C(C)(C)C)CC2)cc1 (configuration not stated)	9%	u	0%	-17%	22%	u
CN=C(Nc1ccc(Br)cc1)SC1CC(=O)N(c2ccc(OC)cc2)C1=O (configuration not stated)	12%	-16%	-3%	-7%	-4%	11µM*
NCC(c1ccccc1)c1c[nH]c2ccccc12 (configuration not stated)	4%	15%	0%	-23%	5%	u
SMILES	GLP-1R agonist	12-LOX inh	GRP78 ERSR act	PTHR1 agonist	GLS inh	GLP-1R inv ag
Cc1cccc(C(=O)NC(C2CC2)C2CC2)n1	x	-22%	x	x	x	x
N#Cc1cccnc1N1CCN(c2nccc(N3CCCC(O)C3)n2)CC1 (configuration not stated)	x	47%	x	x	x	x
CCC(CNC(=O)c1cc(=O)c2ccccc2o1)c1ccccc1 (configuration not stated)	x	-4%	x	x	x	x
CC1CN(CCCCSc2ccc(Cl)cc2)CC(C)O1 (configuration not stated)	-5%	1.8µM*	-3%	18%	5%	u
CNc1nc(-c2ccccc2)[n+](-c2ccc(C)cc2)s1	4%	7.1µM*	-4%	i	u	30%
COc1ccc(Sc2ccc(NC(=O)c3ccccc3Cl)cc2C#N)cc1	2%	85%	-2%	-11%	-5%	13µM*
COCCCNC(=O)C(=O)NN	x	17%	x	x	x	x
OC(COCC1COc2ccccc2O1)CN1CCc2ccccc2C1 (configuration not stated)	-4%	u	u	i	11%	10µM*
Nc1nc(Sc2ccc([N+](=O)[O-])c3nonc23)c2[nH]cnc2n1	7%	32µM*	-14%	-42%	u	u
O=C(CCNC(=O)c1ccc(Cl)cc1)Nc1cccc(S(=O)(=O)N2CCCCCC2)c1	21%	u	-1%	-9%	1%	13µM*
CC(=O)NNC(=S)Nc1cc(Cl)cc(Cl)c1	x	-2%	x	x	x	x
CCOC(=O)c1ccc(N2C(=O)c3[nH]nc(-c4ccc(C)cc4)c3C2c2ccc(O)cc2)cc1 (configuration not stated)	0%	-25%	-8%	-20%	10%	u
CCc1ccc(N2C=C(C(=O)OC)C(c3cccc4ccccc34)C(C#N)=C2N)cc1 (configuration not stated)	x	u	x	-52%	x	1µM*
Cc1ccc(NC(=O)C2CCCN(c3cnn(Cc4ccccc4)c(=O)c3)C2)c(C)c1 (configuration not stated)	x	-11%	x	x	x	x
NC(=O)CSc1ncc(-c2ccc(F)cc2)o1	x	-4%	x	x	x	x
CC(Oc1ccc(Br)cc1)C(=O)Nc1ccc(S(=O)(=O)N(C)C2CCN(C)CC2)cc1 (configuration not stated)	-4%	u	17%	i	0%	2.8µM*
Cc1nc(-c2ccncc2)[nH]c(=O)c1CC(=O)N(C)C1CCCCC1	x	-27%	x	x	x	x
CC1=NN(C(=O)c2csc(C(C)C)c2)C(O)(C(F)(F)F)C1 (configuration not stated)	2%	7%	6%	-13%	2%	1.3µM*
COc1cc(C2NC(=S)NC3=C2CCc2ccccc23)cc(OC)c1OC (configuration not stated)	1%	u	-4%	-11%	58%	-12%
